14 compounds from PubChem BioAssay (NCI) can be followed below.

SMILES strings stand for the structures. About 83,000 compounds went through this panel and 20% of them were active in at least one assay; those are over-represented in the sample as a whole.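 Single-dose data. Exposure time 48 hours. Values below 10 considered active.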 Unmarked numbers belong to inactive results. Calls of active or inactive are those of the source.

Holding throughout (experiment): NCI-60 one-dose screen, 48 h (100 = growth as untreated, 0 = no growth, -100 = all killed)
What all share (settings): 10 µM unless noted

Assay [1] has as its system T-47D breast.
In assay [2] the test system is BT-549 breast.
For assay [3], the system named is MDA-MB-435 melanoma.
The test system of assay [4] is SW-620 colon.
The subject of assay [5] is MCF7 breast.
In assay [6] the test system is HCT-116 colon.
Assay [7] concerns HCC-2998 colon.
Assay [8] relates to KM12 colon.

On to `COc1ccc(-c2oc(=O)ccc2-c2cc(OC)c(OC)c(OC)c2)cc1O`, for which the growth was 44.7% in assay [1]; 24.7% in assay [2]; -64.9% (active) in assay [3]; 14.8% in assay [4]; 10.6% in assay [5]; -30.2% (active) in assay [6]. The growth in assay [7] was 211%; in assay [8] it was 22.6%.
Take `Cc1ccc2nc(Cl)c(Cn3nnnc3SCc3ccccc3)cc2c1`: the growth in assay [1] was 84.6%; in assay [2], 92.3%; in assay [3] it was 103%; in assay [4] it was 96.1%; in assay [5], 87.9%; in assay [6] it was 89.5%. Moreover, the growth in assay [7] is 111%; in assay [8] it was 101%.
On to `N=C(N)c1ccc(-c2ccc(-c3ccc(Cl)cc3)o2)o1`, for which the growth in assay [1] is 26.5%; in assay [2], 93.1%; in assay [3], -89.1% (active); in assay [4], -69.7% (active); in assay [5], -70.9% (active); in assay [6] it was -76.1% (active). Moreover, the results for the growth in assay [7] and in assay [8] were -81.1% (active) and -84.9% (active), respectively.
With `N#Cc1c(-c2ccccc2)nc2c(c(-c3ccccc3)nn2-c2ccccc2)c1-c1ccc(N2CCOCC2)cc1`, the growth in assay [1] is 96.7%; in assay [2], 99.8%; in assay [3], 90.5%; in assay [4] it was 45.6%; in assay [5], 57.6%; in assay [6], 65.5%. Besides, the growth was 107% in assay [7] and 95.7% in assay [8].
As for `O=C1/C=C/[C@@H](O)[C@@H]2C[C@@H](O)C[C@H]2/C=C/CCC[C@H](CCOCc2ccccc2)O1`, the growth was 15.6% in assay [1]; 7.15% (active) in assay [2]; 7.86% (active) in assay [3]; -23.8% (active) in assay [4]; -10.3% (active) in assay [5]; -71.1% (active) in assay [6]. Further, the growth in assay [7] was 3.47% (active); in assay [8], -60.5% (active).
On to `CCOC(=O)c1cn2ncnc(Oc3ccc(NC(=O)NC4CC4)c(F)c3)c2c1C`, for which the growth in assay [1] was 93.8%; in assay [2], 103%; in assay [3] it was 95.9%; in assay [4], 96.2%; in assay [5], 92.6%; in assay [6], 76.9%. Further, the growth was 110% in assay [7] and 101% in assay [8].
In the case of `O=C1/C(=C/c2ccccc2)CN(C(=O)c2cccnc2)C/C1=C\c1ccccc1`, the growth in assay [1] was 9% (active); in assay [2], -53.3% (active); in assay [3] it was -27.7% (active); in assay [4] it was -54.4% (active); in assay [5], 0.394% (active); in assay [6], -87.6% (active). Besides, the growth in assay [7] is -83.5% (active); in assay [8], -40.1% (active).
Consider `O=C(Nc1ccccc1)c1sc(-c2ccccc2)cc1O`, for which the growth was 101% in assay [1]; 95.8% in assay [2]; 90% in assay [3]; 102% in assay [4]; 78.9% in assay [5]; 96.5% in assay [6]. The growth is 101% in assay [7] and 85.1% in assay [8].
Take `COc1cccc(NC(=O)c2cccc(C3CCc4c(cc(OC)c(OC)c4OC)O3)c2)c1` (configuration not stated): the growth is 20.5% in assay [1]; 41.5% in assay [2]; 79.6% in assay [3]; 100% in assay [4]; 74.3% in assay [5]; 62.4% in assay [6]. Further, the growth in assay [7] is 81.4%; in assay [8], 81.5%.
Regarding `CCN1C(=O)N(CC)C2C1NN=c1s/c(=C\c3ccccc3Br)c(=O)n12` (configuration not stated), the growth was 85.5% in assay [1]; 16.3% in assay [2]; -15.7% (active) in assay [3]; 20.3% in assay [4]; 13.6% in assay [5]; 6.2% (active) in assay [6]. Further, the growth in assay [7] was 10.7%; in assay [8] it was 10.3%.
For `Nc1c(C(=O)Nc2cccc3ncccc23)sc2nc3c(cc12)C(=O)CCC3`, the growth was 49.3% in assay [1]; 55.2% in assay [2]; -18.2% (active) in assay [3]; 39.1% in assay [4]; 25.2% in assay [5]; 44.1% in assay [6]. For the same compound, the values for the growth in assay [7] and in assay [8] were 75.8% and 46.5%, respectively.
Consider `CCN(CC)CCCNCc1cc(-c2ccccc2)nc2cc(Cl)ccc12`, for which the growth in assay [1] is -82.5% (active); in assay [2] it was 40.1%; in assay [3], -39.7% (active); in assay [4], -0.394% (active); in assay [5], 23%; in assay [6], -16.5% (active). Also, the growth is -29.1% (active) in assay [7] and 14.5% in assay [8].
Regarding `C=CCCC(=O)N1C=CC(=O)[C@H](O)[C@@H]1/C=C/c1ccccc1`, the growth in assay [1] is 39.7% [100 µM]; in assay [2] it was 59.6% [100 µM]; in assay [3], 59.6% [100 µM]; in assay [4], 40.6% [100 µM]; in assay [5], 19.3% [100 µM]; in assay [6], 18.5% [100 µM]. For the same compound, the growth is 42.5% [100 µM] in assay [7] and 33.3% [100 µM] in assay [8].
For the compound `COC(=O)C1=C(C(=O)Nc2cccnc2)C2OC1(C(Cc1ccccc1)Oc1ccccc1)C1OC21` (configuration not stated), the growth is -46.7% (active) in assay [1]; 61.5% in assay [2]; 77.8% in assay [3]; -64.9% (active) in assay [4]; 24.9% in assay [5]; -46.3% (active) in assay [6]. Further, the growth is 105% in assay [7] and 96.8% in assay [8].
